CYP2C19 act: activators of human cytochrome P450 2C19; P33261; recombinant CYP2C19, luciferin-H EGE luminescence; stronger effect = higher value; 0 = fully inhibited enzyme, 1 = untreated enzyme; activation factor at 5 µM; 96,000 tested, under 10 active;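 active = activation factor of at least 2 at 5 µM in the primary screen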;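 also: 0 = wells with 2.5 mM tranylcypromine and 1 = vehicle-only wells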
CYP2C9 act: CYP2C9 (human) activation; P11712; recombinant CYP2C9, luciferin-H conversion, luminescence; stronger effect = higher value; factor 1 = untreated enzyme, 0 = blocked; activation factor at 5 µM; 1.4% of 96,000 active;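 active = activation factor of 2 or more for CYP2C9 at a 5 µM dose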;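 also: 0 = sulfaphenazole-blocked wells and 1 = vehicle-only wells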
CYP2C19 inh: inhibitors of human CYP2C19 | P33261 | inhibition, % at 5 µM | CYP2C19 Supersomes, luciferin-H EGE luminescence, 30 min | 21% of 96,000 active;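 active = CYP2C19 inhibition above a set limit at 5 µM in the primary screen, cut at about 50% in these data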;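 also: plate controls were negative control wells for no effect and 2.5 mM tranylcypromine positive control for full effect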
CYP2C9 inhib: blocks human cytochrome P450 2C9; P11712; CYP2C9 Supersomes, luciferin-H conversion, luminescence; inhibition, % at 5 µM; 20% of 96,000 active; AID 777;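 active = blocking of liver enzyme CYP2C9 beyond about 50% at 5 µM, limit read from the data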
sEH act: activators of human soluble epoxide hydrolase; P34913; purified human sEH enzymatic activity, activator screen; activation, % at 2 µM; 0.04% of 91,000 active; AID 717; in the data active = activation above about 37%
Target sequence (P34913 whole entry, looked up): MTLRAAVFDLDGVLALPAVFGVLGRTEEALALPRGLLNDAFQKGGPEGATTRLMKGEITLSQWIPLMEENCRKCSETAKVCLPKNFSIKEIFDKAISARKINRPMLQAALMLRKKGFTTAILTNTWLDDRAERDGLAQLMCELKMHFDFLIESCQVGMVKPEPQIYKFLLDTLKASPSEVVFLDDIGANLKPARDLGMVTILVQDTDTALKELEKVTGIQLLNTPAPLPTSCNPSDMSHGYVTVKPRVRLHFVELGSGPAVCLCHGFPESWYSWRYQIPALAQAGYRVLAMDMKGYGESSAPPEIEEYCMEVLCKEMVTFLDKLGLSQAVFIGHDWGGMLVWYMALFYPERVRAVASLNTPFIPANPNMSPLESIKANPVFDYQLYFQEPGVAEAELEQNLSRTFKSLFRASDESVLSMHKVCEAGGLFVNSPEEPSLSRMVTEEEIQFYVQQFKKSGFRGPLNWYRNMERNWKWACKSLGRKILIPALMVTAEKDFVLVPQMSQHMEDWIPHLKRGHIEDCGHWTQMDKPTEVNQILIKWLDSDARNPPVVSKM
sEH inhibitor: soluble epoxide hydrolase (human) inhibition; recombinant human sEH enzymatic activity assay; P34913; 0.34% of 91,000 active; inhibition, % at 2 µM; AID 707; in the data active = inhibition above about 80%
An asterisk follows results filed as active; / = not tested or not shown. The list is not random: actives were taken first. Their share in the collection is about 27%.

SMILES | CYP2C19 act | CYP2C9 act | CYP2C19 inh | CYP2C9 inhib | sEH act | sEH inhibitor
CC1(C)SC(=S)N(/N=C/c2ccccc2)C1N(O)C(=O)Nc1ccc([N+](=O)[O-])cc1 (stereo unspecified) | 1.1 | 1 | -10.4 | 1.0 | 0.3 | 3.2
O=C(CCl)N(c1ccc(Cl)cc1)c1c[nH]c2ccccc12 | 0.1 | 0.2 | 90.5* | 81.7* | -6.3 | 8.1
Cc1cccnc1NC(=O)C1CCN(S(=O)(=O)c2cccs2)CC1 | 1.1 | 0.9 | -5.9 | 11.3 | 10.7 | -8.6
Cc1cccc(NC(=O)C2CCCN(C(=O)Nc3ccccc3)C2)c1C (stereo unspecified) | 0.7 | 0.8 | 26.7 | 22.8 | 0.5 | 1.0
O=c1ccccn1Cc1c(Cl)cccc1Cl | 0.9 | 0.6 | 14.2 | 35.6 | 7.2 | -4.2
C=CCSc1nnc(C)n1-c1ccc(Cl)cc1 | 0.5 | 0.7 | 51.7* | 29.7 | -6.5 | 9.1
O=C(NCc1ccc2c(c1)OCO2)C1CC(=O)N(C2CCCCCC2)C1 (stereo unspecified) | 0.9 | 0.9 | 8.7 | 9.7 | / | /
COc1ccc(CCNC(=O)CCCn2c(=O)[nH]c3cc(OC)c(OC)cc3c2=O)cc1OC | / | / | / | / | 4.3 | -4.9
Cc1ccc(C(=O)C(C(=O)/C=C/c2ccccc2)=C2SCCCS2)cc1 | / | / | / | / | 6.0 | -6.0
O=C1c2ccccc2C(=O)N1CCCSc1nc2ccccc2o1 | 0.5 | 0.8 | 45.9 | 24.8 | / | /
O=C(CNC(=O)c1ccccc1)NC1(C(=O)NC2CCCC2)CCCCC1 | 0.9 | 1 | 8.9 | 4.3 | -4.1 | 3.6
O=C(c1ccccc1Oc1ccccc1)N1CCN(c2ccccc2)CC1 | 0 | 0 | 95.9* | 97.7* | -3.8 | 3.8
COc1cccc(C2CC(c3ccccc3C)n3nc(N)nc3N2)c1 (stereo unspecified) | 0.6 | 0.9 | 36.5 | 6.2 | / | /
CCC1=NN(C(=O)Cc2ccc(OC)cc2)C(O)(C(F)(F)F)C1 (stereo unspecified) | 0.5 | 0.9 | 52.8* | 9.8 | -2.5 | 4.8
CC(=O)c1cccc(NC(=O)C2CCN(S(=O)(=O)c3ccc(C)cc3)CC2)c1 | / | / | / | / | -14.6 | 15.7
CCN1CCN(S(=O)(=O)c2cccc([N+](=O)[O-])c2)CC1 | 0.9 | 0.7 | 6.4 | 32.8 | 3.6 | -2.5
Cc1cc(C)c(OCC(=O)Nc2cccc(O)c2)cc1C | 0.3 | 0.7 | 75.0* | 34.8 | -1.8 | 2.3
COc1cc(Cn2c(N)c(C#N)c3nc4ccccc4nc32)cc(OC)c1 | 1.1 | 0.4 | -5.7 | 56.0* | 2.0 | -3.8
CCCNC(=O)NC(=O)CSc1ncc(C(F)(F)F)cc1Cl | 0.3 | 1.1 | 69.7* | -6.5 | -7.2 | 6.7
Cc1cc(C)c(N=C2CCCN2Cc2ccccc2)c(C#N)c1 | / | / | / | / | 8.3 | -2.8
CC(C)NC(=O)NC(=O)COC(=O)C1CCCN1C(=O)c1cccs1 (stereo unspecified) | 0.9 | 0.8 | 11.6 | 16.6 | 4.0 | -1.8
c1ccc(C2CC(c3cccs3)n3nnnc3N2)cc1 (stereo unspecified) | 0.2 | 0.3 | 83.2* | 73.6* | -7.3 | 9.0
Cc1cc(C)cc(NS(=O)(=O)c2ccc3[nH]cc(C(=O)NCc4ccco4)c(=O)c3c2)c1 | 0.9 | 0.4 | 12.4 | 64.8* | -13.1 | 11.9
COc1ccc(S(=O)(=O)N2CCC(C(=O)Nc3cccc(C(C)=O)c3)CC2)cc1C | 0 | 1.8 | 97.3* | -77.5 | -29.3 | 28.0
O=C(Nc1ccccc1)N1CCC(c2nc(-c3ccc(S(=O)(=O)N4CCOCC4)cc3)no2)CC1 | 0.9 | 0.5 | 10.4 | 46.2 | / | /
SMILES | CYP2C19 act | CYP2C9 act | CYP2C19 inh | CYP2C9 inhib | sEH act | sEH inhibitor
O=C(CSc1ccsc1[N+](=O)[O-])NCCc1ccccc1 | 0.8 | 0.4 | 21.9 | 55.0* | 20.4 | -21.8
O=C(CSCc1ccc(Cl)cc1)Nc1cccc(C(=O)Nc2ccccc2C(=O)O)c1 | 0.7 | 0 | 34.0 | 97.5* | 1.6 | -1.1
CCc1ccccc1SCc1noc(C(=O)NCC2CCCO2)c1C(=O)O (stereo unspecified) | 0.8 | 1 | 21.6 | 0.7 | 6.5 | -0.5
C=CCn1c(SCC(=O)c2[nH]c(C)c(C(C)=O)c2C)nnc1-c1ccncc1 | 0.1 | 0.8 | 85.8* | 23.9 | 12.2 | -8.8
COc1ccc(Cl)cc1C(=O)Nc1nnn(C)n1 | 1.1 | 2* | -6.6 | -99.9 | -4.6 | 3.3
Cc1nc(CC(=O)Nc2nc(-c3ccccc3)cs2)cs1 | 0.5 | 0.7 | 51.7* | 32.9 | 6.3 | -6.8
CC(OC(=O)c1cc2sccc2n1C)C(=O)NCc1ccc(F)cc1 (stereo unspecified) | 0.2 | 0.3 | 78.5* | 74.4* | 4.8 | -1.1
NC(=O)C1(N2CCCCC2)CCN(S(=O)(=O)c2cc(Cl)ccc2Cl)CC1 | 0.1 | 2.7* | 90.0* | -173.2 | 7.0 | -8.3
c1ccc(-n2ncc3c(NCCN4CCCCC4)ncnc32)cc1 | 0.8 | 0.9 | 18.3 | 13.6 | 0.3 | 0.1
CCN(CCCNC(=O)CC1Oc2ccc(C)cc2NC1=O)Cc1ccccc1 (stereo unspecified) | 1 | 1 | -3.5 | -1.2 | / | /
C/C(Cn1cnc([N+](=O)[O-])n1)=N\NC(=O)c1cccc(F)c1 | / | / | / | / | 0.7 | -0.8
CCc1nc(Nc2ccccc2)c2oc3ccccc3c2n1 | 0.7 | 0.8 | 29.9 | 21.7 | -8.6 | 12.3
Cc1cccc(NC(=O)c2cccc(N3C(=O)C4C5CCC(C5)C4C3=O)c2)c1C (stereo unspecified) | 1.1 | 1 | -12.4 | 0.1 | -17.8 | 18.4
O=C(NCCc1ccccc1)c1cnc2ccccn2c1=O | 0.5 | 0.8 | 54.6* | 21.1 | -14.2 | 16.6
Cn1c(Cc2ccccc2)nnc1SCC(=O)c1cccs1 | 0 | 0.6 | 95.2* | 44.4 | 8.2 | -10.3
CCOC(=O)c1ccc(S(=O)(=O)N2CCC(C(=O)O)CC2)cc1 | 1 | 0.9 | -0.7 | 6.7 | -8.7 | 10.8
O=C(Nc1ccc2nc(-c3cccnc3)[nH]c2c1)c1ccco1 | 0.9 | 0.8 | 9.5 | 17.2 | / | /
CCOC(=O)c1nnn(-c2ccc(OC)cc2)c1N | / | / | / | / | -17.6 | 16.6
CCN(Cc1cc2ccccc2[nH]c1=O)S(=O)(=O)c1ccccc1 | 0.2 | 0.4 | 81.2* | 59.4* | 3.3 | -2.0
Cc1cc(C)c(NC(=O)C(C)Sc2nnc(-c3ccco3)n2-c2ccccc2)c(C)c1 (stereo unspecified) | 0.1 | 0.3 | 89.9* | 65.7* | -6.2 | 8.7
COc1cccc(-n2cnc3scc(-c4cccs4)c3c2=O)c1 | 0.5 | 0.2 | 48.8 | 79.2* | -0.2 | 3.1
COC(=O)c1cccc(COC(=O)c2ccc(CS(=O)(=O)c3ccc(C)cc3)cc2)c1 | 0.9 | 0.2 | 9.4 | 76.6* | -8.7 | 8.4
